Source: PubChem
This is a sample that favours compounds with a hit; in the whole collection about 4% have one here.
GRP78 ERSR act – inducers of ER stress response in human glioma cells; U87-MG GRP78 promoter luciferase reporter, 16 h; Potency, µM, actives largely listed as activators; hit rate 0.02% among 420,000; active = well fitted activation curve with a large enough effect; note: series mostly up to about 76 µM; nearly all actives have a fitted effect of over 35% in size
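Stably transfected U87-MG human glioma cells carrying a GRP78-based luminescent sensor were seeded at 1000 cells/well, pin-dosed with compounds and incubated 16 h. Luciferase reagent was then added, and end-point luminescence was read after 10 min at room temperature.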
D1 antag – antagonists of human D1 dopamine receptor; P21728; HEK293 TREx D1 cells, calcium flux, dopamine EC80; stronger effect = lower value; activity change, negative = inhibition, % at 10 µM; hit rate 3.2% among 360,000; AID 504652; in the data active = activity change below about -30%
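Allosteric or orthosteric antagonism assessed as attenuation of the calcium response to EC80 dopamine, added 180 s after compound, in induced HEK293 Trex D1 cells loaded with no-wash calcium dye.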
TRHR enhancer – allosterically enhances the human TRH receptor | TRHR cells, fluo-8 calcium fluorescence, EC20 TRH enhancement | hit rate 0.66% among 360,000 | enhancement, % at 2 µM; in the data active = enhancement above about 30%
Target sequence (P34981 whole entry, looked up): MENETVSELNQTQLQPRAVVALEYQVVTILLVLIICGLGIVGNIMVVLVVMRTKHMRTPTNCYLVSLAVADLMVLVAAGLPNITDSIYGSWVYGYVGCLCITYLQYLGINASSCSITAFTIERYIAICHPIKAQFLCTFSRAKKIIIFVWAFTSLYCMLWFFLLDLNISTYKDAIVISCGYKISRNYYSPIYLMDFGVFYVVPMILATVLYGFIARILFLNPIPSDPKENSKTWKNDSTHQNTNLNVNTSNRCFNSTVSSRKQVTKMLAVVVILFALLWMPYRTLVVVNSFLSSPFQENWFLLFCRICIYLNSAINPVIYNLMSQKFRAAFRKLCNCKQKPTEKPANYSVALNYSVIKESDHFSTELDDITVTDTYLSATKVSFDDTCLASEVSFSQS
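TRHR-expressing cells loaded with fluo-8 calcium dye were read kinetically (ex 480/em 530) during compound addition, then stimulated with an EC20 of TRH (10 nM final). Enhancement of the Gq-mediated intracellular calcium response was scored.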
TRHR agonist – agonists of human TRH receptor; P34981; TRHR cells, calcium flux fluo-8, FDSS agonist mode; activation, % at 2 µM; hit rate 0.18% among 360,000; AID 493084
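Agonist-mode FDSS calcium read (Ex 480/Em 530, 1 s cycles) in 1536-well TRHR cells with fluo-8 dye, after 10-cycle baseline and 23 nL compound addition; TRH at EC20 (10 nM final) added afterwards for the enhancer phase.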
D1 PAM – enhances dopamine response at the human D1 receptor; P21728; HEK293 TREx D1 cells, calcium flux, dopamine EC20 potentiation; potentiation, % at 10 µM; hit rate 0.036% among 360,000; in the data active = potentiation above about 30%
D1 ag – activates the human D1 dopamine receptor. AID 504660. HEK293 T-REx D1 cells, calcium flux, agonist mode. hit rate 1% among 360,000. activation, % at 2 µM. P21728
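Inducible HEK293 T-REx D1 cells, force-coupled to calcium signalling, were plated at 4000 cells/well with tetracycline and held overnight at 30 C. After no-wash calcium dye loading, compound-evoked calcium rise over 180 s flagged agonists.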
A number is an active result; i = inactive; nt = not tested or not shown. Cut-off read from the data, not from the text of the source, unless noted: active = activation above about 30%; inactive = the rest.

SMILES	GRP78 ERSR act	D1 antag	TRHR enhancer	TRHR agonist	D1 PAM	D1 ag
COc1ccc(N/C(N)=N/c2nc(C)cc(C)n2)cc1	i	nt	nt	nt	nt	nt
C[C@]12CCC[C@H](O1)c1c(cc3c(c1O)C(=O)c1c(O)cc(O)cc1C3=O)O2	i	nt	nt	nt	nt	nt
COc1ccccc1N1CCN(C(=O)c2ccc(Cn3c(=O)[nH]c4ccsc4c3=O)cc2)CC1	i	i	i	i	i	i
CCOc1ccc(NC(=O)CCC(=O)NNS(=O)(=O)c2ccccc2[N+](=O)[O-])cc1	i	i	i	102.1	i	224.0
Cc1cc(C)nc(/N=C(\N)Nc2ccc(OCCC(C)C)cc2)n1	i	-45	i	i	i	86
CCCc1c(NC(=O)Nc2ccc(F)cc2)cnn1-c1ccc(Cl)cc1	i	-43	i	i	i	i
COc1ccc(-c2noc(-c3ccc(N4CCCC4)c([N+](=O)[O-])c3)n2)cc1OC	i	-38	i	i	i	i
CCc1ccc(-c2nc(CN3CCC(C(=O)N4CCN(c5ccccc5)CC4)CC3)c(C)o2)cc1	i	-35	i	i	i	43
CC(C)C(NC(=O)OCc1ccccc1)C(=O)OCC(=O)NCc1ccco1 (configuration not stated)	i	i	i	i	i	i
C=C[C@@H]1c2ccccc2N(S(=O)(=O)c2ccc(C)cc2)[C@H](c2ccc(C(F)(F)F)cc2)C1(C#N)C#N	i	-32	i	i	i	i
CCOC(=O)C1CCN(C(=O)COC(=O)c2cc(-c3cccs3)nn2-c2ccccc2)CC1	i	i	i	i	i	i
Cc1nc2nc(C)c(CCC(=O)NC(C)c3ccc4c(c3)OCCO4)c(C)n2n1 (configuration not stated)	i	-48	i	i	i	i
COc1nc(-c2ccccc2)ccc1-c1noc(-c2ccccc2F)n1	i	i	i	i	i	159
CCOC(=O)C1(Cc2ccccc2)CCN(Cc2csc(C(C)=O)c2)CC1	i	-34	i	i	i	i
CCOc1ccc(NC(=O)c2c(Nc3ccc(OC)cc3OC)sc(C(=O)c3ccc(Cl)cc3)c2N)cc1	i	i	i	i	i	49
COc1ccccc1CNC(=O)c1cnc2sccn2c1=O	i	-40	i	i	i	i
Cc1ccc(N2CC(C(=O)Nc3nnc(SCc4ccccn4)s3)CC2=O)cc1 (configuration not stated)	i	i	i	i	i	i
O=S(=O)(CCCc1ccccc1)c1ncn[nH]1	i	i	i	i	i	i
Cc1ccc2[nH]c(=O)c(CN(Cc3ccccc3)C(=S)NCCCN(C)C)cc2c1	i	i	33.7	i	i	i
COCc1c(C(=O)NCC2COc3ccccc3O2)oc2ccccc12 (configuration not stated)	i	i	i	i	i	i
CCOCC(=O)Nc1cccc(OC)c1	i	i	30.5	i	i	i
COc1cccc(NC(=O)C2CCN(Cc3cnn(-c4ccccc4)c3-n3cccc3)CC2)c1	i	i	i	i	i	i
CC(=O)Nc1nonc1NC(=O)CSC1=NCCS1	i	i	31	i	i	i
O=C(NCc1ccccc1)/C(NC(=O)c1ccccc1)=C(/Sc1ccccn1)c1ccccc1	i	i	i	i	i	i
Cc1ccc(-c2ccc(SCC(=O)NC3CCCC3)nn2)cc1	i	-31	i	i	i	i
SMILES	GRP78 ERSR act	D1 antag	TRHR enhancer	TRHR agonist	D1 PAM	D1 ag
COc1ccc(Cl)cc1C(=O)OCC(=O)N(CC(C)C)c1c(N)n(Cc2ccccc2)c(=O)[nH]c1=O	i	i	i	i	i	i
Cc1ccc(CN2CCN(C(=O)CCN3C(=O)c4ccccc4C3=O)CC2)cc1	i	i	i	i	i	i
CC(=O)n1nc(-c2ccco2)nc1N	i	i	i	i	i	i
O=C(NC1CCCCC1)c1ccc(-c2ccccc2F)o1	i	nt	nt	nt	nt	nt
O=S(=O)(c1ccc2ccccc2c1)N1CCN(C2Cc3ccccc3C2)CC1	i	i	i	i	i	i
Cc1ccc(OCCn2c(Br)nc3c2c(=O)n(C)c(=O)n3C)cc1	i	-32.6	i	i	i	i
Cc1ccc(/C=C2\SC(=S)N(CCCC(=O)Nc3cc(C)on3)C2=O)cc1	i	i	i	i	i	i
CC1(C)CC(=O)C(N=Nc2ccc(F)cc2)=C(O)C1	i	-42	i	i	i	i
Cc1ccc(-c2cc(C(=O)Oc3ccccc3)c3cccc(C)c3n2)cc1	i	i	i	i	i	i
Cc1cc(C)cc(Oc2nc3c(C)cccn3c(=O)c2/C=C(\C#N)c2nc3ccccc3s2)c1	i	i	54	i	i	i
CC(=O)c1cccc(N=Nc2c(-c3ccccc3)[nH]n(-c3ccccc3)c2=O)c1	i	-30.7	i	i	i	i
